Measured values published in PubChem BioAssay (Tox21).
Where “and” joins values, the source holds several entries; their conditions need not be identical. Equal entries are not always repeated. Inconclusive results are not listed. Where a structure was tested more than once in an assay, its records may differ in their call. Calls of active or inactive are those of the source. Unless noted, calls follow the shape of the dose curve; as a rule, active = well fitted curve in the direction sought with a large enough effect in the repeat runs; inconclusive = weak or mixed curves; inactive = no such curve, though single readings can be large; an effect the other way counts as inactive or inconclusive.

Columns and labels:
[1] = qHTS assay to identify small molecule antagonists of the vitamin D receptor (VDR) signaling pathway - cell viability counter screen (AID 743225); also: nearly all actives have a fitted effect of over 50% in size
Summary of the method: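 Read-out: CellTiter-Glo luminescence measured 30 min after reagent addition at room temperature. Cells were VDR-bla HEK 293T exposed 16 h at 37C, 5% CO2, to compound with 3 nM final calcitriol agonist.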

[2] = qHTS assay to identify small molecule agonists of the NFkB signaling pathway (AID 1159509; active = well fitted curve in the direction sought with a large enough effect in the signal ratio in the repeat runs, not every such curve was filed as active; the % refers to the signal ratio)
Summary of the method: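 Pathway activation was measured in ME-180 cells stably expressing beta-lactamase under NF-kB response element control. Substrate cleavage was read as the 460/530 nm emission shift after 5 hr compound incubation.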

[3] = qHTS assay to identify small molecule agonists of the NFkB signaling pathway - cell viability counter screen (AID 1159515; calls by dose curve; also: nearly all actives have a fitted effect of over 55% in size)
Summary of the method: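 Cells are seeded (2,000 NFkB-bla ME-180 per well), rested overnight, and dosed with DMSO-dissolved compounds for 5 hr at 37 C. Viability is then read by CellTiter-Glo luminescence after 30 min at room temperature.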

[4] = qHTS assay to identify small molecule agonists of the endoplasmic reticulum stress response signaling pathway (AID 1159516; active = well fitted activation curve with a large enough effect in the signal ratio in the repeat runs, not every such curve was filed as active; the % refers to the signal ratio)
Summary of the method: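 Cells are seeded at 1,500 per well and incubated overnight. Compounds in DMSO are added for 5 hr at 37 C, then beta-lactamase FRET substrate for 2 hr at room temperature, and fluorescence at 460 and 530 nm is measured.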

[5] = qHTS assay to identify small molecule antagonists of the retinoid-related orphan receptor gamma (ROR-gamma) signaling pathway - cell viability counter screen (AID 1159520); also: nearly all actives have a fitted effect of over 50% in size
Summary of the method: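 Tet-on ROR gamma CHO cells were given compounds for 2 hr, then doxycycline hyclate at 1 uM final, and incubated 16 hr at 37 C. Viability was measured as ATP content by CellTiter-Glo luminescence.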

[6] = qHTS assay to identify small molecule agonists of the AP-1 signaling pathway - cell viability counter screen (AID 1159525; calls by dose curve; also: nearly all actives have a fitted effect of over 55% in size)
Summary of the method: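 Same-well cytotoxicity counter screen of the Tox21 10K library in ME-180 cells. The readout is ATP-dependent luminescence after 5 h compound treatment. Data are normalised to DMSO and tetra n-octyl ammonium bromide controls.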

[7] = qHTS assay to identify small molecule agonists of the AP-1 signaling pathway (AID 1159526; calls by dose curve)
[8] = target: Retinoic acid receptor RXR-alpha (Homo sapiens) (UniProt P19793); assay: qHTS assay to identify small molecule agonists of the RXR signaling pathway (AID 1159527; calls by dose curve; also: nearly all actives have a fitted effect of over 35% in size)
Retinoic acid receptor RXR-alpha (Homo sapiens), sequence (P19793 whole entry, looked up): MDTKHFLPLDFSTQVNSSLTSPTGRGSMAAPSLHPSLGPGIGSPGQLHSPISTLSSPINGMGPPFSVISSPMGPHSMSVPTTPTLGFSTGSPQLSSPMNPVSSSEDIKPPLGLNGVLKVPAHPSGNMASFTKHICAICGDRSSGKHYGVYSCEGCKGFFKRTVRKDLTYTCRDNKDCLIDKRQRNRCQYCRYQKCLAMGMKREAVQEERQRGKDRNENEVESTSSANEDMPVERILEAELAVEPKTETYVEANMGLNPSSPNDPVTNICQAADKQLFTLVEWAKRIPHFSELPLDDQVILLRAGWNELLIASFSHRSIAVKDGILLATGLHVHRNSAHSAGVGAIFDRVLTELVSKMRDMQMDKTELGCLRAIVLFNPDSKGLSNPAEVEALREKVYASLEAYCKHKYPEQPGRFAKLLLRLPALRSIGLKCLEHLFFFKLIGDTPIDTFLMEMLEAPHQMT
Summary of the method: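 Read-out: beta-lactamase FRET ratio (405 nm excitation, 460 and 530 nm emission) after 2 hr substrate loading at room temperature. Cells were RXR-alpha-UAS-bla HEK 293T treated with compounds for 16 hr in 2% charcoal-stripped FBS medium.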

[9] = qHTS assay to identify small molecule agonists of the RXR signaling pathway - cell viability counter screen (AID 1159529); also: nearly all actives have a fitted effect of over 50% in size; also: potency is read from the fitted curve at half-maximal effect
Summary of the method: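 HEK 293T RXRa-bla cells, 2% CS-FBS; 5 h settle; cpd 16 h 37 C, 5% CO2; CellTiter-Glo 30 min RT, luminescence. Tetraoctyl ammonium bromide as positive control.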

[10] = qHTS assay to identify small molecule antagonists of the retinoid acid receptor (RAR) signaling pathway - cell viability counter screen (AID 1159551); also: nearly all actives have a fitted effect of over 35% in size
Summary of the method: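 Cells (C3RL4) are plated, incubated overnight, dosed with compound in DMSO, then given retinol at 1 uM final. After 6 h at 37 C, CellTiter-Glo is added and luminescence read following 30 min at room temperature.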

[11] = qHTS assay to identify small molecule antagonists of the retinoic acid receptor (RAR) signaling pathway (AID 1159552; also: nearly all actives have a fitted effect of over 50% in size; also: potency is read from the fitted curve at half-maximal effect)
Summary of the method: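 Cells of the C3RL4 line were seeded, incubated overnight, then dosed with compounds in DMSO followed immediately by retinol (1 uM final). Six hours later luciferase detection reagent went in; signal was measured after 30 min at RT.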

[12] = qHTS assay to identify small molecule agonists of the retinoic acid receptor (RAR) signaling pathway (AID 1159553); settings: C3RL4 RARE luciferase reporter, agonist, 6 h; activation: at 73.3 µM (top of the series) unless noted; also: potency is read from the fitted curve at half-maximal effect
Summary of the method: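 Seed C3RL4 reporter cells at 1,000 per well and incubate overnight at 37 C. Add compounds in DMSO, incubate 6 hr. Add luciferase reagent, wait 30 min at room temperature, read luminescence.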

[13] = target: Nuclear receptor ROR-gamma (Homo sapiens) (UniProt P51449); assay: qHTS assay to identify small molecule antagonists of the retinoid-related orphan receptor gamma (ROR-gamma) signaling pathway (AID 1159521; also: nearly all actives have a fitted effect of over 50% in size; also: potency is read from the fitted curve at half-maximal effect)
Summary of the method: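 CHO Tet-on RORγ, RORE-luc reporter. Cpd 2 h pre-incubation, then dox hyclate 1 uM final, 16 h, 37 C/5% CO2. ONE-Glo luminescence; decrease = antagonist.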

[14] = qHTS assay to identify small molecule antagonists of the estrogen related receptor (ERR) signaling pathway - cell viability counter screen (AID 1224818)
Summary of the method: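 ERR cells, 2,000/well; 6 h settle at 37 C/5% CO2; compound pin transfer (DMSO); 17.5 h at 37 C; CellTiter-Fluor, 30 min, fluorescence read.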

[15] = qHTS assay to identify small molecule antagonists of the estrogen related receptor signaling pathway with the pleiotropic PPARgamma coactivator (PGC) cell viability counter screen (AID 1224822;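 also: viability read after 17.5 h compound exposure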)
Summary of the method: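 Multiplexed viability counter screen run in PGC/ERR cells treated with compounds for 17.5 h at 37 C; live-cell protease signal measured by CellTiter-Fluor fluorescence.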

[16] = qHTS assay to identify small molecule agonists of the endoplasmic reticulum stress response signaling pathway - cell viability counter screen (AID 1159517; calls by dose curve)
Summary of the method: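 In parallel with the ESRE reporter read, cytotoxicity was scored by CellTiter-Glo luminescence (30 min, room temperature) on HeLa ESRE-bla cells dosed for 5 hr.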

[17] = qHTS assay to identify small molecule antagonists of the estrogen related receptor (ERR) signaling pathway (AID 1224819)
Summary of the method: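 qHTS in ERR cells, 2,000/well, 1536 format. Cpd (DMSO) added after 6 h settle, 18 h 37 C. One-Glo luminescence, 30 min RT.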

[18] = qHTS assay to identify small molecule agonists of the estrogen related receptor (ERR) signaling pathway (AID 1224820); also: potency is read from the fitted curve at half-maximal effect
Summary of the method: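 An ERR cell line provided by NTP was seeded at 2,000 cells per well and allowed to settle for 6 h before compounds in DMSO were added. After 18 h at 37 C, luciferase activity was measured by One-Glo luminescence.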

[19] = system: estrogen-related receptor alpha (ERRalpha) with PGC-1alpha coactivator, human; assay: qHTS assay to identify small molecule antagonists of the estrogen related receptor signaling pathway with the pleiotropic PPARgamma coactivator (PGC) (AID 1224821; calls by dose curve)
Summary of the method: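 A PGC/ERR cell line supplied by NTP is seeded, allowed 6 h at 37 C, and treated with test compounds in DMSO for 18 h. Signal is then measured as luciferase luminescence using One-Glo.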

Measured: Potency

CCCCC(CC)COC(=O)Cl (stereo unspecified)
not listed: [13] | [14] | [15] | [16] | [17] | [18] | [19]
inactive: all other assays above

Nc1ccc(Cl)c(Cl)c1
not listed: [11] | [12] | [14] | [15] | [16] | [17] | [18] | [19]
inactive: all other assays above

Nc1ccncc1
not listed: [5] | [11] | [12] | [13] | [16] | [17] | [18] | [19]
inactive: all other assays above

CC(C)(C)c1ccccc1O
inactive: [1] | [2] | [3] | [4] | [13] | [6] | [8] | [9] | [10]

Nc1ccc(-c2ccc(N)c(N)c2)cc1N
active: [13] 27.2 µM | [12] 10.8 µM and 8.63 µM
inactive: [1] | [2] | [3] | [5] | [6] | [9] | [10] | [11]

CC(C)c1ccc(CO)cc1
not listed: [5] | [14] | [15] | [16] | [17] | [18] | [19]
inactive: all other assays above

Cc1cccc(N)c1N
active: [12] 1.05 µM and 2.43 µM
not listed: [8] | [14] | [15] | [16] | [17] | [18] | [19]
inactive: all other assays above

CCOP(=S)(OCC)O/N=C(\C#N)c1ccccc1
not listed: [7] | [14] | [15] | [16] | [17] | [18] | [19]
inactive: all other assays above

CCOC(=O)C(C)OC(=O)c1cc(Oc2ccc(C(F)(F)F)cc2Cl)ccc1[N+](=O)[O-] (stereo unspecified)
not listed: [13] | [14] | [15] | [16] | [17] | [18] | [19]
inactive: all other assays above

O=P(O)(O)CCCl
not listed: [14] | [15] | [16] | [17] | [18] | [19]
inactive: all other assays above

CCOc1cc(Oc2ccc(C(F)(F)F)cc2Cl)ccc1[N+](=O)[O-]
not listed: [13] | [14] | [15] | [16] | [17] | [18] | [19]
inactive: all other assays above

O=C(NC(=O)c1c(F)cccc1F)Nc1ccc(Cl)cc1
not listed: [4] | [12] | [14] | [15] | [17] | [18] | [19]
inactive: all other assays above

CCC(CC)Nc1c([N+](=O)[O-])cc(C)c(C)c1[N+](=O)[O-]
inactive: [1] | [2] | [3] | [16] | [5] | [13] | [6] | [10]

O=[N+]([O-])c1ccc(O)c([N+](=O)[O-])c1
active: [13] 17.3 µM and 17.2 µM | [9] 12.3 µM
inactive: [2] | [4] | [16] | [5] | [6] | [7] | [10] | [11] | [12]

CCCCN(CC)c1c([N+](=O)[O-])cc(C(F)(F)F)cc1[N+](=O)[O-]
not listed: [4] | [14] | [15] | [17] | [18] | [19]
inactive: all other assays above

CCOC(=S)S
inactive: [1] | [2] | [3] | [4] | [16] | [7] | [11]
active: [13] 13.7 µM and 16.3 µM | [9] 23.3 µM

C=CCc1ccc(OC)cc1
inactive: [1] | [2] | [3] | [4] | [13] | [6] | [7] | [8] | [9] | [10]

Nc1ccc(-c2ccccc2)cc1
active: [12] 35.3 µM and 9.69 µM
62.8 µM (active) and inactive: [11]
not listed: [8] | [14] | [15] | [16] | [17] | [18] | [19]
inactive: all other assays above

Nc1ccc(Cl)cc1N
active: [12] 1.6 µM and 545 nM | [18] 5.88 µM
not listed: [2]
inactive: all other assays above

CC(C)N(C(=O)SCC(Cl)=C(Cl)Cl)C(C)C
not listed: [4] | [7] | [14] | [15] | [16] | [17] | [18] | [19]
inactive: all other assays above

CCC(C)c1ccc(O)cc1 (stereo unspecified)
not listed: [11] | [12] | [14] | [15] | [16] | [17] | [18] | [19]
inactive: all other assays above
